Screening results: PubChem BioAssay, National Center for Advancing Translational Sciences (NCATS)
ELG1 DNA repair = ELG1-dependent DNA repair inhibition; Potency, µM (top dose mostly 46.1 µM), without a hit: top-dose activity change, negative = inhibition, most hits filed as inhibitors; 330,000 compounds, 2.3% hits; HEK293T ELG1-luciferase reporter, luminescence, 16 h; DNA damage induced by 5-fluorouridine; AID 504467; note: potency is the fitted concentration of half-maximal effect; nearly all actives have a fitted effect of over 55% in size
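In this reporter screen, reduction of luminescence relative to DMSO vehicle indicated activity. Compounds and 5-fluorouridine were added together to 2,000 cells per well, incubated for 16 hr at 37 °C, then developed with ONE-Glo.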
IL1B secr inh = inflammasome signaling inhibition, IL-1 beta readout | THP-1 LPS/ATP IL-1B secretion, AlphaLISA, 16 h; active compounds read low | AID 743279 | 360,000 compounds, 4.7% hits | activity change, % at 57.5 µM; in the data active = activity change below about -50%; inconclusive = mostly about -30% to -49%
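Secreted IL-1B measured by AlphaLISA bead assay after 16 h compound exposure of THP-1 cells; compounds (final up to 57.5 uM) added 1 h before LPS (250 ng/mL) and ATP (1.25 mM) stimulation; lower signal means less secretion.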
TDP1 inh = blocks human tyrosyl-DNA phosphodiesterase 1; Potency, µM (doses to about 130 µM), for inactives: at the highest dose activity change, negative = inhibition, actives largely listed as inhibitors; recombinant TDP1, AlphaScreen DNA substrate cleavage; 350,000 compounds, 0.28% hits; Q9NUW8; AID 485290; note: potency is the fitted concentration of half-maximal effect; nearly all actives have a fitted effect of over 40% in size
Target sequence (Q9NUW8 whole entry, looked up): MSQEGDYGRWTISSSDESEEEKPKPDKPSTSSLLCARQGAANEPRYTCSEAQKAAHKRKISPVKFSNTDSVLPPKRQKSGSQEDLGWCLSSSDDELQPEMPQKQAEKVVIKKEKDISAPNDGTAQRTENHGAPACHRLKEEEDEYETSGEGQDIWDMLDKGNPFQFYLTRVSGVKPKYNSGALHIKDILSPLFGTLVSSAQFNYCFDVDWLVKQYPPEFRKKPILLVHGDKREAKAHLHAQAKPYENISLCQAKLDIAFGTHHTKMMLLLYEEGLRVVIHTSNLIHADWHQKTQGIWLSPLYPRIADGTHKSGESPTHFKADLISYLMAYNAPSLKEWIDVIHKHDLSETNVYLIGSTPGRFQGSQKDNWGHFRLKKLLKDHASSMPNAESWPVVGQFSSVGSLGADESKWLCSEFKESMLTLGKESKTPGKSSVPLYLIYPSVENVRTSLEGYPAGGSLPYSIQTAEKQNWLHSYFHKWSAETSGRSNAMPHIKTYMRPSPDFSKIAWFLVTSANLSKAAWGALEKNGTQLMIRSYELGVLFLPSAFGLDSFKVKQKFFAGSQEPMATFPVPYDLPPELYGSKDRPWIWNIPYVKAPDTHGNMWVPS
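Enzyme-compound mixtures sat 15 min at room temperature, followed by a 5 min reaction with 15 nM final substrate and 10 min with AlphaScreen beads. Recombinant human Tdp1 was used at 1 nM final.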
DT40 TDP1 no CPT = qHTS for Inhibitors of human tyrosyl-DNA phosphodiesterase 1 (TDP1): qHTS in cells in absence of CPT; DT40 Tdp1-/- hTDP1 cells, no CPT, ATP luminescence, 48 h; Potency, µM (series often up to 46.2 µM), without a hit: top-dose activity change, negative = growth inhibition, usual class: inhibitors; 420,000 compounds, 15% hits; AID 686978, 2013; note: potency is the fitted concentration of half-maximal effect; nearly all actives have a fitted effect of over 55% in size
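DT40 Tdp1-/-;hTDP1 cells, no CPT (DMSO vehicle only), 400 cells/well; compounds pin-transferred; ≥48 hr, 37 °C; CellTiter-Glo 30 min RT dark, luminescence read.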
TDP1 cell CPT = DT40-hTDP1 cell growth loss with CPT; 420,000 compounds, 12% hits; chicken DT40 Tdp1-/-;hTDP1 cells + 20 nM CPT, ATP luminescence, 48 h; AID 686979; Potency, µM (titrated, usually from 46.2 µM), inactives show top-dose activity change, negative = growth inhibition, most hits filed as inhibitors; note: potency is the fitted concentration of half-maximal effect; nearly all actives have a fitted effect of over 55% in size
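Chicken DT40 Tdp1-/- cells stably complemented with human TDP1 were seeded at 400 cells/well in medium containing 20 nM camptothecin, exposed to pin-transferred compounds, and grown at 37 °C for at least 48 hr. Viability was read as ATP luminescence.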
Giardia killer = kills Giardia lamblia. Giardia lamblia trophozoite viability. 340,000 compounds, 0.15% hits. activity change, % at 7.66 µM, hits read low; in the data active = activity change below about -80%; inconclusive = between about -30% and that limit;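 note: parasites exposed to compound for two days anaerobically before the ATP read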
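Trophozoite viability was measured as ATP-dependent luminescence, read 15-30 min after reagent addition. Before that, parasites at 100 cells/well were exposed to compounds for 48 h, anaerobically, at 37 deg C.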
* marks the source's active call; other numbers are inactive results; u = inconclusive; x = no result shown; [ ] = another dose, or the depositor's remark. An excerpt weighted towards active compounds, which were near 19% of everything screened. Unless noted, calls come from the whole dose curve; as a rule, active = well fitted curve in the direction sought with a large enough effect; inconclusive = small, poorly fitted or top-dose-only effect, or another doubt; inactive = no such curve, though single readings can be large; an effect the other way counts as inactive or inconclusive. % is set by controls: 0 for no effect and ±100 for the full control effect.

SMILES | ELG1 DNA repair | IL1B secr inh | TDP1 inh | DT40 TDP1 no CPT | TDP1 cell CPT | Giardia killer
S=c1[nH]nc(-c2ccncc2)n1/N=C/C(Cl)=C\c1ccccc1 | u | -63* | x | 8.2µM* | 13µM* | -11
CN(C)CCOc1ccc2c(c1)C(=O)C(=Cc1ncc([N+](=O)[O-])n1C)C2 | x | -51* | x | 0.13µM* | 0.15µM* | x
CCc1ccc(C(=O)OCC(=O)N(CCOC)c2c(N)n(Cc3ccccc3)c(=O)[nH]c2=O)cc1 | 1% | 6 | -12%[0.505 µM] | 3% | -9% | -1
COc1cccc(Nc2ncc3nc(-c4cn(C)c5ccccc45)c(=O)n(CCC#N)c3n2)c1 | x | x | x | -12% | -34% | x
O=c1cc(-c2ccccc2)[nH]n1-c1ccccc1 | x | -16 | x | u | u | -8
COc1ccc(C2=NN(C(=O)c3ccco3)C(c3cc4ccccc4nc3Cl)C2)cc1 (stereo unspecified) | 8% | 10 | x | u | u | -9
CO[C@H]1CN(C)C(=O)c2ccc(NC(=O)NC(C)C)cc2OC[C@H](C)NC[C@H]1C | x | -8 | x | 0% | 7% | x
COc1ccc(/C=C/C(=O)c2cc(F)ccc2OC(=O)c2ccc(OC)c(OC)c2)cc1OC | 15µM* | -29 | -6% | -69% | u | -8
Cc1cc(=O)n2c(C(=O)Nc3ccc(C)c(C)c3)c(C(=O)Nc3ccccc3)sc2n1 | 2% | -4 | 5% | 16µM* | u | 14
COC(=O)N(C)C[C@@H]1OCc2ccccc2-c2c(n(C)c3ccccc23)C(=O)N([C@H](C)CO)C[C@@H]1C | x | -23 | x | 26µM* | u | x
COc1ccc(S[C@@H](CCN2CC[C@H](C)CCC2=O)c2ccccc2)cc1 | -14% | u | -8% | 15µM* | 10µM* | 10
O=S(=O)(c1ccc(-c2cnc(C3CC3)o2)cc1)N1CCN(c2ccc(F)cc2)CC1 | x | x | 9% | 0.41µM* | 0.92µM* | x
OC(COc1ccc(Cl)cc1)CN1C2=NCCCN2c2ccccc21 (stereo unspecified) | -19% | -17 | -4% | 21µM* | 21µM* | -19
Cc1ccc(CN2CC(C(=O)N3CCN(S(=O)(=O)c4c(F)cccc4F)CC3)CC2=O)cc1 (stereo unspecified) | -19% | 0 | -9% | -11% | -5% | 23
COc1ccc(Br)cc1CNC(=O)c1ccc2c(c1)N(Cc1ccc(C)cc1)CCS2 | x | x | -2% | u | u | x
COc1ccc(N2CCN(Cc3nc4c(c(=O)n(C)c(=O)n4C)n3C(C)C)CC2)cc1 | x | x | 0% | 0.65µM* | 1µM* | x
Cc1ccc(S(=O)(=O)CCC(=O)Nc2nnc(-c3ccco3)o2)cc1 | -8% | -14 | 1% | u | u | -5
Cc1ccc(NC(=O)c2sc(Cl)nc2-c2ccccc2)cc1C | -8% | 16 | 1% | 18µM* | u | -25
Cc1ccc(OCC(=O)Oc2ccc(C)c(C)c2)cc1 | 9% | -2 | 50µM* | 10% | 6% | 20
CO/N=C\[C@@H](NS(=O)(=O)c1ccc(C)cc1)[C@H](C)/C=C\CC(=O)OC | x | x | -3%[21 µM] | x | x | x
N=C1S/C(=C\c2cn[nH]c2-c2ccc(F)cc2)C(=O)N1c1ccccc1F | u | -25 | 1% | u | u | -3
Clc1ccc(/C=C/c2ccc3ccccc3n2)c(Cl)c1 | x | x | x | u | -6% | x
Cc1cnc(C(=O)OCC(=O)N(Cc2ccccc2)C(C)(C)C)cn1 | 6% | 17 | 0% | -2% | 1% | -18
Cc1ccc2cc(C)c(SCC(=O)Nc3ccc(S(=O)(=O)N4CCCC4)cc3)nc2c1 | u | -14 | x | u | u | -1
O=C(NCc1nnc(SCC(=O)N2CCCc3ccccc32)o1)c1c(F)cccc1Cl | 2% | -8 | 0% | -11% | -29% | -10
SMILES | ELG1 DNA repair | IL1B secr inh | TDP1 inh | DT40 TDP1 no CPT | TDP1 cell CPT | Giardia killer
COc1ccc(NC(=O)CN2CCC(C)CC2)c([N+](=O)[O-])c1 | 22% | u | 4% | 8.2µM* | 8.2µM* | 0
COc1ccc(CN(C(=O)c2ccco2)c2ccc(C)c(C)c2)cc1 | -16% | 23 | -4% | u | u | 20
Cn1c(NCCCN2CCOCC2)nc2c1c(=O)n(Cc1ccc(Cl)cc1Cl)c(=O)n2C | u | 11 | 5% | u | 23µM* | 3
Cc1ccc(C(=O)OCC(=O)N2C(C)CCCC2C)cc1S(=O)(=O)N1CCOCC1 (stereo unspecified) | u | 31 | x | u | 0% | 68
COc1ccc(NC(=S)NC(=O)c2ccc3c(c2)OCCO3)cc1 | u | -15 | 4% | 18µM* | u | -11
CCC1CN(C(=O)N2CCC(C(=O)NCc3ccc(OC)cc3OC)CC2)c2ccccc2O1 (stereo unspecified) | u | -16 | 3% | -28% | u | 8
CCSc1nsc(NC(=O)Nc2ccc(F)cc2F)n1 | u | -90* | 4% | 4.6µM* | 4.6µM* | -10
CCN(c1ccccc1)S(=O)(=O)c1cc2c3c(c1)C(C)C(=O)N3CCC2 (stereo unspecified) | 7% | 8 | 1% | 16µM* | 18µM* | 13
N#CC1=C(SCC(=O)NC2CC2)NC(=O)C(C#N)C12CCCCC2 (stereo unspecified) | -2% | 23 | 2% | -13% | -1% | 0
CCOc1ccccc1CNC(=O)C(C)n1nc(C)c2c(C)n(-c3ccccc3)nc2c1=O (stereo unspecified) | u | -3 | 3% | u | 23µM* | 2
Cc1cn2cc(CNC(=O)CN3Cc4ccccc4OC(c4ccccc4F)C3)nc2s1 (stereo unspecified) | x | x | x | u | -5% | x
c1ccc(C(Cc2nc(-c3ccccn3)no2)c2ccccc2)cc1 | u | -2 | 8% | 16µM* | u | 4
CC(=O)N1N=C(N)SC1(C)C | 9% | -1 | 1% | -10% | 1% | -2
COC(=O)c1c(NC(=O)CCCOc2cccc(C)c2)sc2c1C(C(=O)OC)CC2 (stereo unspecified) | x | x | -6%[12.3 µM] | 15µM* | 16µM* | 8
COc1cccc(N2CCN(C(=O)c3c(C)oc4ncnc(N5CCOCC5)c34)CC2)c1 | x | x | 0% | -17% | 2% | x
CCOC(=O)c1c(NC(=O)C(=O)N/N=C/c2ccccc2O)sc2c1CCCCC2 | u | 40 | 4% | 3.3µM* | 2.9µM* | -27
COc1ccc(OC)c(CCNC(=O)c2c(C)oc3ncn(CC(C)C)c(=O)c23)c1 | x | x | 4% | 18µM* | u | x
O=C(Nc1ccccc1N1CCOCC1)c1cccc2ccccc12 | x | -23 | x | -18% | u | x
COc1ccc(CNS(=O)(=O)c2cc(C(=O)Nc3cc(Cl)cc(Cl)c3)ccc2F)cc1 | x | x | 10% | u | u | x
O=C(O)c1cccc(N2C(=O)CCC2=O)c1 | -2% | x | -2% | x | x | x
CN(C)c1ccc(/C=N/OC(=O)Nc2ccccc2Cl)cc1 | u | -18 | 0% | 15µM* | 8.2µM* | 6
COc1ccc(S(=O)(=O)N2CCOCC2)cc1C(=O)N(C)Cc1ccco1 | 3% | -10 | 0% | -30% | 0% | u
ICCc1ccccc1 | x | x | -4% | x | x | x
